Results published in PubChem BioAssay (NCATS).
A number with no mark means an inactive call. Results filed as inconclusive are left out. Entries that show only a call come without a potency. Activity calls are given as the source filed them. Unless noted, the call rests on the fitted dose curve; in most records, active means well fitted curve in the direction sought with a large enough effect; inconclusive means small, poorly fitted or top-dose-only effect, or another doubt; inactive means no such curve, though single readings can be large; an effect the other way counts as inactive or inconclusive.

Assays:
[1] = molecular target: Lysosomal acid glucosylceramidase (Homo sapiens) (UniProt P04062); assay: Glucocerebrosidase-p2 (AID 348; in the data active means potency below about 10 µM; further: potency means the concentration at half of the fitted maximal effect); details: purified GBA, blue fluorogenic substrate, 40 min
Sequence of Lysosomal acid glucosylceramidase (Homo sapiens) (P04062 whole entry, looked up): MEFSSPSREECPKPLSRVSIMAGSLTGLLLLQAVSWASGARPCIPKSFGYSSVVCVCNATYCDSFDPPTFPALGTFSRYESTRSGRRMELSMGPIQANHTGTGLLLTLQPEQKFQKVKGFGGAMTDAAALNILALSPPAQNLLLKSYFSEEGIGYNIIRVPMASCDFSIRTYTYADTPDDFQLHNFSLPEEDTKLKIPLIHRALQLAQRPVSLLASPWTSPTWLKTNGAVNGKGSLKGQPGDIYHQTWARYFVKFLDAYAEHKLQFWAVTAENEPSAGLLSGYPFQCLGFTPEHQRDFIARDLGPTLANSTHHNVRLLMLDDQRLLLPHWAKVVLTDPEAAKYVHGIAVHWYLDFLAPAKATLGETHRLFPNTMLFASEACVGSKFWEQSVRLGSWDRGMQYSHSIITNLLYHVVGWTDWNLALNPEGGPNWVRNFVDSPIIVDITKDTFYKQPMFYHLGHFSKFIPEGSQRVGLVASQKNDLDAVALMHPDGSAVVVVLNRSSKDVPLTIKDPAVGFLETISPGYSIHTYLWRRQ
In short: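 Compounds titrated from 0.6 nM upwards against 0.2 nM enzyme in pH 5.9 citric acid/KH2PO4, taurocholate, tween-20; blue fluorogenic substrate 80 uM, 40 min room temperature, stopped and read Ex 365/Em 440 for AC50.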

[2] = AP1 Signaling Pathway (AID 357; active means well fitted curve in either direction with a large enough effect, not every such curve was filed as active;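 further: ME-180 reporter cells stimulated with EGF at its EC50 level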); details: ME-180 AP-1-bla reporter, EGF-induced, beta-lactamase ratio, 5 h; at 7.69 µM (top of the series) unless noted
In short: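 Titration-series screen for positive or negative modulators of EC50 EGF-induced signaling in ME-180 cells carrying an AP-1-driven beta-lactamase reporter. After 5 hours at 37 degrees Celsius, CCF4 460nm/530nm emission ratio gave %Activity; AC50 values derived.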

[3] = molecular target: Cytochrome P450 1A2 (Homo sapiens) (UniProt P05177); assay: p450-cyp1a2 (AID 410; calls by dose curve; further: potency means the concentration at half of the fitted maximal effect); details: recombinant CYP1A2, luciferin-ME demethylation, luminescence; series mostly up to 57 µM
Sequence of Cytochrome P450 1A2 (Homo sapiens) (P05177 whole entry, looked up): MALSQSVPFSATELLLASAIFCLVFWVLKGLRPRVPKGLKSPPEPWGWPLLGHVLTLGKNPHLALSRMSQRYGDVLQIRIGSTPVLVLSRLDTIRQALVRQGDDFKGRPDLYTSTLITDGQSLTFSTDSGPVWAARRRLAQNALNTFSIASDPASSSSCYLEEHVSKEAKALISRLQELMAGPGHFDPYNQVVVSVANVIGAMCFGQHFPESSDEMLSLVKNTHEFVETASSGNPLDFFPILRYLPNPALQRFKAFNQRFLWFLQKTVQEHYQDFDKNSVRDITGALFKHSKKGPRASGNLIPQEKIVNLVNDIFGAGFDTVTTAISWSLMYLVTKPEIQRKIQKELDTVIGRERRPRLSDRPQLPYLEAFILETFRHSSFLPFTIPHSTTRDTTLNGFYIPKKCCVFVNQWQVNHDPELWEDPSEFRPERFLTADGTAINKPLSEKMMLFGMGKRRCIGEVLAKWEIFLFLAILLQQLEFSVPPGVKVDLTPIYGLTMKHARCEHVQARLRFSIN
In short: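 20nM CYP1A2 with 100uM Luciferin-ME (at Km) in 100mM KPO4; compound preincubated 10 min, NADPH regeneration added, 60 min at room temperature. Luciferin quantified by luminescence after detection reagent; normalized to 57 uM furafylline.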

[4] = NFAT Signaling Pathway (AID 444; active means well fitted curve in either direction with a large enough effect, not every such curve was filed as active;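 further: carbachol stimulus at about its EC50 of 1 µM final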); details: Jurkat NFAT-bla M1, carbachol, beta-lactamase ratio, 5 h; at 7.69 µM (top of the series) unless noted
In short: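 Read-out: CCF4 FRET ratio (460 nm/530 nm) after 1 h RT dye loading, used for %activity and AC50 from titration series. Cells: Jurkat NFAT-β-lactamase/M1 line, treated with compound plus 1 uM carbachol for 5 h, 37 °C.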

[5] = Stat Signaling Pathway (AID 446; active means well fitted curve in either direction with a large enough effect, not every such curve was filed as active;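 further: ME-180 cervical cancer cells given 40 pM IL-6 alongside compound; SIE-controlled beta-lactamase reporter measured as 460/530 nm FRET emission ratio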); details: ME-180 SIE beta-lactamase reporter, IL-6 stimulated, 5 h; at 7.69 µM (top of the series) unless noted
In short: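 ME-180 cells carrying a SIE-driven beta-lactamase reporter are stimulated with 40 pM IL-6 for 5 h at 37C in the presence of compound. The 460/530 nm FRET substrate ratio is read after 2.5 h at RT. Data are normalised to 300 pM IL-6 and to 125 nM JAK inhibitor controls.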

[6] = molecular target: Glucocorticoid receptor (Homo sapiens) (UniProt P04150); assay: GR-GFP Redistribution (AID 450;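 active means compounds whose dose series gives a full or clear partial fitted curve of increased nuclear translocation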; further: potency means the concentration at half of the fitted maximal effect); details: U2OS GR-GFP nuclear translocation, laser cytometry, 2 h
Sequence of Glucocorticoid receptor (Homo sapiens) (P04150 whole entry, looked up, the tested form may be a part): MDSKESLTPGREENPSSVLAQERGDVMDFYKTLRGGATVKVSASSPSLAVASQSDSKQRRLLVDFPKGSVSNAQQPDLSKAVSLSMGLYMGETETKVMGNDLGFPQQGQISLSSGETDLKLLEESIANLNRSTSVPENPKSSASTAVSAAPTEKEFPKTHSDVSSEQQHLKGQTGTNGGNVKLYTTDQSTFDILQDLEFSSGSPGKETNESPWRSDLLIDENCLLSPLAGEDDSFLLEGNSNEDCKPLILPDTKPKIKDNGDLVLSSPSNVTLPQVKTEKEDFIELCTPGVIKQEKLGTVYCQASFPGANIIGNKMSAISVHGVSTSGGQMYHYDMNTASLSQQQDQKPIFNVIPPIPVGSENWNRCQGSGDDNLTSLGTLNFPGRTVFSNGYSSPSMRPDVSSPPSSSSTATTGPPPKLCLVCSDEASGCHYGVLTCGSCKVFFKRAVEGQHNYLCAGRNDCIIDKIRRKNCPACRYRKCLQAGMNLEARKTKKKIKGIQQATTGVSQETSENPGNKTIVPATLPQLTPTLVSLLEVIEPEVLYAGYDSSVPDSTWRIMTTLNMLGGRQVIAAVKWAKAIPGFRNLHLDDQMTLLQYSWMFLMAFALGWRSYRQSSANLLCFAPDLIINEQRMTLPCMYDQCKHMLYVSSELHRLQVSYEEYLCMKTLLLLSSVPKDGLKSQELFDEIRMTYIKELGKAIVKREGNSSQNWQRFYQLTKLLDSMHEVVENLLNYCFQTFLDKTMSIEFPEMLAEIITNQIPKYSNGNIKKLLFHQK

[7] = molecular target: Glucocorticoid receptor (Homo sapiens) (UniProt P04150); assay: GR-EFC Redistribution (AID 451; calls by dose curve; further: potency means the concentration at half of the fitted maximal effect); details: CHO-K1 GR-EFC translocation, beta-gal luminescence, 2 h
In short: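 Translocation of GR-ED fusion to nuclear EA restores b-gal, read by luminescence after 1 h room-temperature detection. Engineered CHO-K1 biosensor cells, 1,000/well, exposed 2 h at 37 C to titrations up to 46 uM final.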

[8] = molecular target: Mitogen-activated protein kinase 10 (Mus musculus) (UniProt Q61831); assay: JNK3 AlphaScreen Assay (AID 530; active means well fitted curve in either direction with a large enough effect, not every such curve was filed as active;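 further: kinase came from lysate of stimulated human HepG2 cells; signal reports phosphorylation of biotinylated GST-cJun 1-79 at Ser73 with 10 µM ATP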); details: JNK3 lysate, c-Jun phosphorylation; series mostly up to 57.1 µM
In short: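 Compound titrations were preincubated 15 minutes at room temperature with substrate, antibody and pre-activated JNK3-containing HepG2 lysate. Reactions were started with 10 uM ATP and stopped with EDTA-containing bead buffer for AlphaScreen detection.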

[9] = molecular target: 3',5'-cyclic-AMP phosphodiesterase 4B (Homo sapiens) (UniProt Q07343); assay: qHTS Assay for Inhibitors of PDE-IV (AID 607; active means well fitted activation curve with a large enough effect in the main read-out, with a control signal flat, not every such curve was filed as active); details: HEK293 ACTOne CNG channel cells, membrane potential fluorescence; series mostly up to 22.9 µM
Sequence of 3',5'-cyclic-AMP phosphodiesterase 4B (Homo sapiens) (Q07343 whole entry, looked up): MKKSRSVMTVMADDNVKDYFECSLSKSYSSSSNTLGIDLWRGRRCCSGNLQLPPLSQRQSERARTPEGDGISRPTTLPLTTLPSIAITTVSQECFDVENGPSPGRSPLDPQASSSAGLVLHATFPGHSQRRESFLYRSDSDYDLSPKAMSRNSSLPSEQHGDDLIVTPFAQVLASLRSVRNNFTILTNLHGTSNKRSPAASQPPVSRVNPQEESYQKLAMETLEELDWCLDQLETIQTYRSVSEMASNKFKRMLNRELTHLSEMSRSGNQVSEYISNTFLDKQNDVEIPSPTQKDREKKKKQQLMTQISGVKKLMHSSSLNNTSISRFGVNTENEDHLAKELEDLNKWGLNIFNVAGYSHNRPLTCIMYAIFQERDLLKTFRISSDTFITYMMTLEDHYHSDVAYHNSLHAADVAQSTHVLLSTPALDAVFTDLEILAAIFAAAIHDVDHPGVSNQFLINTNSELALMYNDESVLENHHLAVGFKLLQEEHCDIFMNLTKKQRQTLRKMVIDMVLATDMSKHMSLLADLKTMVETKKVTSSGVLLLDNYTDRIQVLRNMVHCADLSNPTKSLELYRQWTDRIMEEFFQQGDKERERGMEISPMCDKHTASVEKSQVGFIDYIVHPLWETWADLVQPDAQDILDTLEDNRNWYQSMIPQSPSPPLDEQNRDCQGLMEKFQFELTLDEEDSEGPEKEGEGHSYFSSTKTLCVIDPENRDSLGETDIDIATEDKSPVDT
In short: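 HEK293 ACTOne cells with CNG channel (1000/well), endogenous PDE4; membrane potential dye, compounds up to 22.9 uM final. Fluorescence Ex 535/Em 590; RO 20-1724 (100 uM final) as reference.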

[10] = qHTS Assay for Identification of Small Molecule Agonists for Hypoxia Response Element Signaling Pathway (AID 914; active means well fitted activation curve with a large enough effect in the signal ratio, with a control signal flat, not every such curve was filed as active; the % refers to the signal ratio); details: ME-180 (cervical carcinoma) HRE-bla reporter, beta-lactamase ratio, CoCl2, 17 h; activation: stronger effect = higher value
In short: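 HRE-bla ME-180 cells with beta-lactamase reporter under hypoxia response element, compounds with EC50 CoCl2 for 17 hours at 37 C. CCF4 substrate, 460nm/530nm emission ratio gave %Activity; AC50 from titration series.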

[11] = molecular target: Dual specificity protein kinase CLK4 (Homo sapiens) (UniProt Q9HAZ1); assay: qHTS Assay for Inhibitors of CDC-like Kinase 4 (Kinase-Glo Assay) (AID 1770); details: recombinant Clk4, Kinase-Glo ATP depletion luminescence; series mostly up to 66.7 µM; further: nearly all actives have a fitted effect of over 65% in size
Sequence of Dual specificity protein kinase CLK4 (Homo sapiens) (Q9HAZ1 whole entry, looked up): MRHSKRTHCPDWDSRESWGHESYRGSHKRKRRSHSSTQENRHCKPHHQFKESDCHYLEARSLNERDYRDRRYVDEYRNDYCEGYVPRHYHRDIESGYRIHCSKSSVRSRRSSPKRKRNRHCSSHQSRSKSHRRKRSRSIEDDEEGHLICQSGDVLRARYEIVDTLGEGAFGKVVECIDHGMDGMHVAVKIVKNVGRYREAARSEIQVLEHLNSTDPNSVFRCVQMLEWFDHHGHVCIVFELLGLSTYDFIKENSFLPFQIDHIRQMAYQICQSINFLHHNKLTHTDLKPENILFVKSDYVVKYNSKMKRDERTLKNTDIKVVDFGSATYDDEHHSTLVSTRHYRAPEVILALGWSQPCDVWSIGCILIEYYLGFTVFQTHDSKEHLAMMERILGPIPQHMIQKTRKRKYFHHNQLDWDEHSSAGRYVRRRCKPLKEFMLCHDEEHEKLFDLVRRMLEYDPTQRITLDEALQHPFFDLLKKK
In short: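 Recombinant human Clk4 (25 nM) phosphorylated RS repeat peptide (100 uM) with 1 uM ATP in Tris pH 7.5/MgCl2/EGTA/DTT/Triton buffer for 4.5 h at room temperature. Residual ATP was quantified by Kinase-Glo luciferase luminescence.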

[12] = molecular target: Dual specificity protein kinase CLK4 (Homo sapiens) (UniProt Q9HAZ1); assay: qHTS Assay for Inhibitors of CDC-like Kinase 4 (ADP-Glo Assay) (AID 1771); details: recombinant CLK4, ADP-Glo luminescence; series mostly up to 80 µM; further: nearly all actives have a fitted effect of over 70% in size
In short: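 25 nM Clk4 with 100 uM RS repeat peptide and 1 uM ATP (final) in buffer with 2 mM MgCl2, 0.5 mM EGTA, 2.5 mM DTT, 0.01% Triton X-100; 1 h at room temperature; ADP-Glo luminescence for ADP formed.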

[13] = molecular target: Dual specificity protein kinase CLK4 (Homo sapiens) (UniProt Q9HAZ1); assay: qHTS Assay for Inhibitors of CDC-like Kinase 4 (ADP-FP Assay) (AID 1795); details: Transcreener ADP fluorescence polarization; series mostly up to 50 µM; further: nearly all actives have a fitted effect of over 60% in size
In short: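 Recombinant human Clk4 (6.25 nM) phosphorylated RS repeat peptide (100 uM) with 1 uM ATP in Tris pH 7.5/MgCl2/EGTA/DTT/Triton buffer for one hour. ADP was quantified by Transcreener competitive fluorescence polarization against an ADP calibration curve.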

[14] = molecular target: Ubiquitin carboxyl-terminal hydrolase 1 (Homo sapiens) (UniProt O94782); assay: Inhibitors of USP1/UAF1: Pilot qHTS (AID 504865); details: purified USP1/UAF1, Ub-rhodamine cleavage fluorescence; series mostly up to 54.9 µM;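 further: rhodamine fluorescence freed from ubiquitin-rhodamine substrate followed over time; top concentration of the series differs between compounds; nearly all actives have a fitted effect of over 35% in size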
Sequence of Ubiquitin carboxyl-terminal hydrolase 1 (Homo sapiens) (O94782 whole entry, looked up): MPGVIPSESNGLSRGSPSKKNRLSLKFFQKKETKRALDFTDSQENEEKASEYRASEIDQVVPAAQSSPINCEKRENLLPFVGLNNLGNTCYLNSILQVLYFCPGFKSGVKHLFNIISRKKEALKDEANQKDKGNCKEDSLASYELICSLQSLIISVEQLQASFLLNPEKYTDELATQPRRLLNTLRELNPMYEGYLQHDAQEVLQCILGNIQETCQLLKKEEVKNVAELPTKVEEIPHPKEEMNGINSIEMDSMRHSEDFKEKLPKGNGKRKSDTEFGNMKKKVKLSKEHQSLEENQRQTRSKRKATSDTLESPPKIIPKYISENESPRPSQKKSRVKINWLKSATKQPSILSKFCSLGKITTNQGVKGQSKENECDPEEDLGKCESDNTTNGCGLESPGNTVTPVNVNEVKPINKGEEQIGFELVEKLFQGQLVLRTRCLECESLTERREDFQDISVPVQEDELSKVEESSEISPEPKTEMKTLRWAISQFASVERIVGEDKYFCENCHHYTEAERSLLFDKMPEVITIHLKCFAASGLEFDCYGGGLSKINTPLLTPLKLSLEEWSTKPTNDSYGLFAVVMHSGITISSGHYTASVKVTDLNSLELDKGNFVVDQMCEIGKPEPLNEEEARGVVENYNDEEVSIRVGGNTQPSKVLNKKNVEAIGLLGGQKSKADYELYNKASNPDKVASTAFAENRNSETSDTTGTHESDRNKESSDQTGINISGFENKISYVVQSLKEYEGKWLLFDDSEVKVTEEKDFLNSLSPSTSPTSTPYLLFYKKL
In short: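 USP1/UAF1 complex (1nM) preincubated with compound 15 min at room temperature, then Ub-Rho substrate (150nM final) added. Fluorescence read kinetically at 480/540 nm, 6 reads every 60 seconds. Buffer: 50mM HEPES pH 7.8, 0.5mM EDTA, 0.1 mg/ml BSA, 1mM TCEP, 0.01% Tween-20.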

[15] = Primary qHTS for small molecule stabilizers of the endoplasmic reticulum resident proteome: Secreted ER Calcium Modulated Protein (SERCaMP) assay (AID 1508630); details: SH-SY5Y GLuc-SERCaMP (Gaussia luciferase released on ER calcium loss) secretion, thapsigargin, luminescence; series mostly up to 38.4 µM
In short: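 GLuc-SERCaMP-expressing SH-SY5Y cells, pretreated 16 h with compound, are challenged with thapsigargin to empty ER calcium stores; after 4 h, coelenterazine is added directly to the medium and luminescence is imaged.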

[16] = molecular target: Cytochrome P450 3A4 (Homo sapiens) (UniProt P08684); assay: qHTS Assay for Activators of Cytochrome P450 3A4 (AID 885); details: recombinant CYP3A4, Luciferin-PPXE luminescence, 60 min; series mostly up to 57.1 µM; further: nearly all actives have a fitted effect of over 65% in size
Sequence of Cytochrome P450 3A4 (Homo sapiens) (P08684 whole entry, looked up): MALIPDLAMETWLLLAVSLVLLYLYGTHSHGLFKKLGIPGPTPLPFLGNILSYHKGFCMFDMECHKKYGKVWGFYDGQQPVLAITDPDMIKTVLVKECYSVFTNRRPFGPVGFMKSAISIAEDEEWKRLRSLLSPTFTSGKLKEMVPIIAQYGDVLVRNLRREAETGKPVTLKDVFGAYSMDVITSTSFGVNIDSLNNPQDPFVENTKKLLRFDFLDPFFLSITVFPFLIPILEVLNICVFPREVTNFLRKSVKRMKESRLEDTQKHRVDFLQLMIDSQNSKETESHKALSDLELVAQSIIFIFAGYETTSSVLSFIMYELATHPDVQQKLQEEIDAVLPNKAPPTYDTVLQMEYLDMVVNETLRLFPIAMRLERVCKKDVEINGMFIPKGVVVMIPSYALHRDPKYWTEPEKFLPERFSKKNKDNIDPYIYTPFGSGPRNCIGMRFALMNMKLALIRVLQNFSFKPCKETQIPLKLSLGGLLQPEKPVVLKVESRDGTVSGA
In short: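 Human CYP3A4 (20 nM) with Luciferin-PPXE at 25 uM (its KM) in 200 mM KPO4; 10 min compound preincubation, then NADPH regeneration and 60 min reaction at RT. Luciferin read by luminescence; normalized to 57 uM ketoconazole full inhibition.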

[17] = molecular target: Cytochrome P450 2C19 (Homo sapiens) (UniProt P33261); assay: qHTS Assay for Inhibitors and Substrates of Cytochrome P450 2C19 (AID 899); details: recombinant CYP2C19, luciferin-H EGE luminescence; series mostly up to 57.1 µM; further: nearly all actives have a fitted effect of over 60% in size; further: potency means the concentration at half of the fitted maximal effect
Sequence of Cytochrome P450 2C19 (Homo sapiens) (P33261 whole entry, looked up): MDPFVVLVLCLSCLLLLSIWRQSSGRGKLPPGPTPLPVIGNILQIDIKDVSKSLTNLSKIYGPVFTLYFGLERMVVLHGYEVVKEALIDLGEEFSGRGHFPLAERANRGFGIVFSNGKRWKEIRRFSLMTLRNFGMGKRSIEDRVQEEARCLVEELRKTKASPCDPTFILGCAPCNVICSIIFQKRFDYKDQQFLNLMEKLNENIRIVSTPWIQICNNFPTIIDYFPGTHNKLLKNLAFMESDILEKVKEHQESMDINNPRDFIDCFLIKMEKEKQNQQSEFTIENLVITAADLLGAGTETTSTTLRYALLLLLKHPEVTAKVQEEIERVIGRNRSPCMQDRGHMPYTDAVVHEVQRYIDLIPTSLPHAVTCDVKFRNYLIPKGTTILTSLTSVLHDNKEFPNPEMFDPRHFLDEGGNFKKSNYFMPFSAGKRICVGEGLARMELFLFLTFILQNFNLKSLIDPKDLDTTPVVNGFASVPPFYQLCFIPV
In short: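 Luminescence readout of luciferin formed from 10uM Luciferin-H EGE (KM level) by 5 nM CYP2C19 in 50mM KPO4. 60 min NADPH-driven reaction at 37C after 10 min compound preincubation; data scaled to 57uM ketoconazole inhibition.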

[18] = molecular target: Cytochrome P450 2C9 (Homo sapiens) (UniProt P11712); assay: qHTS Assay for Inhibitors and Substrates of Cytochrome P450 2C9 (AID 883); details: recombinant CYP2C9, luciferin-H luminescence, 60 min; series mostly up to 57.1 µM; further: potency means the concentration at half of the fitted maximal effect; nearly all actives have a fitted effect of over 60% in size
In short: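 Luminescent read-out of deoxyluciferin hydroxylation, normalized to 57uM sulphaphenazole (AC100). Reaction: 10nM enzyme, 100uM Luciferin-H (equal to KM), 25mM KPO4, 10 min compound preincubation, then 60 min with NADPH regeneration, both at 37C.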

[19] = molecular target: Cytochrome P450 3A4 (Homo sapiens) (UniProt P08684); assay: qHTS Assay for Inhibitors and Substrates of Cytochrome P450 3A4 (AID 884); details: recombinant CYP3A4, Luciferin-PPXE luminescence; series mostly up to 57.1 µM; further: potency means the concentration at half of the fitted maximal effect; nearly all actives have a fitted effect of over 50% in size
In short: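 20 nM human CYP3A4 with 25 uM Luciferin-PPXE (at KM) in 200 mM KPO4, preincubated 10 min with compound; NADPH regeneration started a 60 min RT reaction. Luciferin detected by luminescence, normalized to 57 uM ketoconazole as full inhibition.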

| Structure (SMILES) | Potency [1] [µM] | activity change, negative = inhibition [2] [%] | Potency [3] | activity change, negative = inhibition [4] [%] | activity, negative = inhibition [5] [%] | Potency [6] [µM] | Potency [7] [µM] | Potency [8] | Potency [9] | activation [10] [%] | Potency [11] | Potency [12] | Potency [13] | Potency [14] | outcome [15] | Potency [16] | Potency [17] | Potency [18] | Potency [19] |
| --- | --- | --- | --- | --- | --- | --- | --- | --- | --- | --- | --- | --- | --- | --- | --- | --- | --- | --- | --- |
| COc1ccc(-n2c(=O)c(-c3ccccc3)nc3cnc(N4CCOCC4)nc32)cc1 | > 11.4 | 5.32 | 15.8 µM (active) | 6.27 | 6.26 | > 9.22 | > 46 | inactive | inactive | -1.88 | inactive | inactive | inactive | inactive | inactive |  |  |  |  |
| COc1ncc2nc(-c3cn(C)c4ccccc34)c(=O)n(C)c2n1 | > 11.4 | 4.21 | 1 µM (active) | 11.4 | 7.15 | > 9.22 | > 46 | inactive | inactive |  | inactive | inactive | inactive | inactive | inactive | inactive | inactive |  |  |
| O=c1c(-c2cccc(F)c2)nc2cncnc2n1Cc1ccccc1Cl | > 11.4 | -4.26 | 3.98 µM (active) | -7.87 | 4.32 | > 9.22 | > 46 | inactive |  |  | inactive | inactive | inactive | inactive | inactive | inactive | 0.794 µM (active) | 7.94 µM (active) |  |
| COCCn1c(=O)c(C)nc2cncnc21 | > 11.4 | -8.48 | 15.8 µM (active) | 3.43 | -7.75 | > 9.22 | > 46 | inactive | inactive |  | inactive | inactive | inactive | inactive | inactive | inactive |  |  |  |
| COc1cccc(Cn2c(=O)c(-c3ccccc3)nc3cnc(OC)nc32)c1 | > 11.4 | -11.6 | 15.8 µM (active) | -17.4 | 1.57 | > 9.22 | > 46 | inactive |  |  | inactive | inactive | inactive | inactive | inactive | inactive |  |  | 7.94 µM (active) |
| CN(C)C(=O)c1ccc(-c2nccc(NCc3ccccc3)n2)cc1 | > 11.4 | -2.34 | 15.8 µM (active) | 15.6 | -5.63 | > 46 | > 46 | inactive | inactive |  | inactive | inactive | inactive | inactive | inactive | inactive |  |  |  |
